# Reference: PubChem BioAssay (NCI)
# Compounds without any hit were thinned out: in the full panel of roughly 83,000, 20% have a hit.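 How to read the values: 0–100, growth inhibition (40 = 60% inhibited); 0, no net growth; -100 to 0, cell death (-40 = 40% of starting cells died; -100 = all dead).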 A number with no mark means an inactive call. Activity calls are given as the source filed them. Rule for the calls: active = growth percent below 10; inactive = the rest.
# Legend:
# Test in all cases: NCI-60 one-dose screen, 48 h (100 = growth as untreated, 0 = no growth, -100 = all killed)
# Settings in all cases: 10 µM unless noted
# [1] = test system: HCT-15 colon
# [2] = test system: HT29 colon
# [3] = test system: SNB-75 CNS
# [4] = test system: SNB-19 CNS
# [5] = test system: U251 CNS
# [6] = test system: PC-3 prostate
# [7] = test system: SK-MEL-5 melanoma
# [8] = test system: UACC-62 melanoma
# [9] = test system: LOX IMVI melanoma
# [10] = test system: SK-MEL-28 melanoma
# [11] = test system: SK-MEL-2 melanoma
# [12] = test system: EKVX NSCLC
# [13] = test system: SN12C renal
# [14] = test system: UO-31 renal
# [15] = test system: TK-10 renal
# [16] = test system: ACHN renal
# [17] = test system: CAKI-1 renal
# [18] = test system: A498 renal
# [19] = test system: CCRF-CEM leukemia
# [20] = test system: MOLT-4 leukemia
SMILES,growth [1],growth [2],growth [3],growth [4],growth [5],growth [6],growth [7],growth [8],growth [9],growth [10],growth [11],growth [12],growth [13],growth [14],growth [15],growth [16],growth [17],growth [18],growth [19],growth [20]
COc1cc(C2CC(c3cccc(Nc4ccncc4)c3)=Nc3c(N)ncnc3N2)cc(OC)c1OC (stereo not given),88.3%,98.1%,83.8%,93.8%,77.7%,93.8%,93.7%,87.3%,91.3%,102%,92.6%,87.2%,93.9%,98.5%,110%,95.1%,85%,87.4%,73.2%,85.6%
COc1ccc(C2=NN3C(C2)c2cc(Br)ccc2OC3c2ccncc2)cc1 (stereo not given),73.1%,109%,78.8%,81.4%,75.3%,63.2%,93.2%,71.5%,62%,105%,97.5%,83.6%,83.3%,44.6%,98.6%,80.7%,45.2%,95.6%,70%,68.5%
C#CC(F)(F)[C@]1(O)CCC2C3CCC4=CC(=O)CCC4=C3[C@@H](c3ccc(N(C)C)cc3)C[C@@]21C (stereo not given in full),90%,87.9%,73.9%,98.6%,89.3%,66%,84%,81%,96.2%,109%,91.8%,90.4%,104%,76.3%,89.7%,99.4%,86.4%,87.9%,56.7%,75.4%
Cc1oc2ccc(O)c(CN3CCCCCC3)c2c1C(=O)Nc1ccc(C(F)(F)F)cc1,45.1%,80.5%,50.6%,69.9%,55.1%,45.7%,70%,67.3%,39.2%,76.9%,78.4%,64.1%,66.7%,40.7%,81.1%,68.5%,50.5%,50.5%,65.2%,64.3%
Nc1c(C(=O)c2ccc(Cl)cc2)sc(Nc2ccccc2)c1-c1nc2ccccc2s1,39.7%,17.9%,18.1%,62.1%,4.94% (active),10.3%,55.1%,7.88% (active),17.8%,42.6%,38.5%,59.9%,82.6%,19.3%,-13.3% (active),26.2%,25.2%,46.2%,60.3%,76.5%
Cc1nc2ccccc2c(/C=C/c2ccc(Br)cc2)c1C(=O)/C=C/c1ccccc1,-27.3% (active),-15.1% (active),51.3%,-11.6% (active),-81.9% (active),19.7%,6.82% (active),-5.46% (active),-89.6% (active),3.46% (active),-4.28% (active),26.1%,10.8%,-74.2% (active),21.2%,6.36% (active),4.36% (active),18%,6.02% (active),7.65% (active)
C=C(CNCCO)[C@@H]1CC[C@]2(CO)CC[C@]3(C)[C@H](CC[C@@H]4[C@@]5(C)CCC(NCCO)C(C)(C)[C@@H]5CC[C@]43C)[C@@H]12 (stereo not given in full),71.6%,12.7%,66.8%,83.6%,31.4%,75.2%,65.2%,94.6%,33.3%,80.7%,96.1%,82.4%,89.1%,65.2%,92.7%,95.9%,72.2%,75.3%,39.2%,39.9%
O=C(Nc1cccc(Cn2c(=O)[nH]c3ccc(Oc4ncccn4)cc3c2=O)c1)c1cccc(Cl)c1,61.3%,54.8%,82.2%,65.3%,61.9%,50.3%,11.4%,52.1%,71.4%,78.8%,71.7%,46.3%,80.1%,39.6%,53.3%,60%,52.4%,45.3%,47.1%,15.4%
Brc1ccc(-c2nn(-c3ccccc3)cc2-c2nn[nH]n2)s1,96.2%,117%,92.7%,87.3%,87.8%,93.7%,90%,85.1%,90.9%,96.2%,96.2%,83.5%,80%,52.8%,102%,89.5%,88.1%,65.7%,90.9%,99.1%
COc1ccc(-n2c(=O)n(-c3ccc(-c4nc5ccc(F)cc5s4)cc3)c(=O)c3cccnc32)cc1,101%,87.3%,75.2%,98.5%,96.9%,94.5%,101%,87.4%,99.5%,107%,103%,91.6%,100%,75.6%,119%,103%,85.3%,98.2%,102%,97.7%
C#Cc1cccc(Nc2ncnc3ccc(-c4cnc(Cl)c(NS(C)(=O)=O)c4)cc23)c1,-32.2% (active),-21.1% (active),-21.8% (active),-24.3% (active),-61.6% (active),-7.01% (active),-95.6% (active),-67.9% (active),-53.4% (active),-12.1% (active),-73.6% (active),-46.3% (active),3.41% (active),-80.8% (active),-72.8% (active),13.4%,-31.9% (active),-76.8% (active),7.99% (active),-11.7% (active)
CCOC(=O)c1cc(C(=O)c2cc(OC)cc(OC)c2)n2ccccc12,25.6%,10.1%,20.5%,41.7%,38.6%,40.4%,27.4%,30.9%,38.1%,67.3%,41.7%,73.7%,66.9%,62%,55.9%,48.6%,42.2%,28.8%,34.6%,30.6%
Cc1cc2c(c(C)n1)CN(C(=O)Nc1nc(-c3cncs3)ccc1N)C2,102%,91%,90.3%,99.5%,86.9%,104%,105%,91.9%,111%,105%,81%,97.3%,105%,92%,62.7%,106%,76.8%,96%,107%,107%
N=C(N)c1ccc(-c2ccc(-c3ccccc3)s2)nc1,44.9%,26.7%,88.4%,87.5%,41.1%,80.5%,87.5%,91.6%,51.3%,109%,104%,88.8%,82.4%,79.9%,106%,91.5%,73.6%,88.3%,68.9%,57.3%
O=C(NCCN1CCOCC1)c1cncnc1Nc1ccc2c(ccn2Cc2ccccn2)c1,105%,102%,82.4%,95.5%,99.7%,101%,101%,94.6%,101%,108%,110%,104%,93.7%,88.5%,98.7%,107%,92.4%,101%,121%,104%
